# Calls of active or inactive are those of the source. Unless noted, how the calls were made is not given here.
# Columns and labels:
# [1] = HepG2 liver cancer cell viability effects, profiling panel, resazurin fluorescence, 24 h, PK04 Diversity Set (AID 1172); conditions: higher = more signal
# [2] = basal S. cerevisiae growth modulation, no modifier, primary screen, OD600, strain BY4716, 24 h, basal condition (AID 1173); conditions: OD600, 24 h, higher = more signal, called active from +8 up or from −8 down
# [3] = MM1S myeloma cell viability, profiling panel, resazurin fluorescence, basal, 24 h, PK04 Diversity Set (AID 1174); conditions: higher = more signal, called active from +8 up or from −8 down;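 further: MM1S multiple myeloma cell line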
# [4] = molecular target: Dihydroorotate dehydrogenase (quinone), mitochondrial (Plasmodium falciparum (isolate 3D7)) (UniProt Q08210); experiment: PfDHODH enzyme inhibitors, primary screen, biochemical, C-terminal His tag, absorbance 600 nm (AID 1175); conditions: DCIP absorbance 600 nm, higher = more signal, called active from +8 up or from −8 down;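 further: recombinant parasite enzyme with a five histidine tag at its C terminus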
# Sequence of Dihydroorotate dehydrogenase (quinone), mitochondrial (Plasmodium falciparum (isolate 3D7)) (Q08210 whole entry, looked up): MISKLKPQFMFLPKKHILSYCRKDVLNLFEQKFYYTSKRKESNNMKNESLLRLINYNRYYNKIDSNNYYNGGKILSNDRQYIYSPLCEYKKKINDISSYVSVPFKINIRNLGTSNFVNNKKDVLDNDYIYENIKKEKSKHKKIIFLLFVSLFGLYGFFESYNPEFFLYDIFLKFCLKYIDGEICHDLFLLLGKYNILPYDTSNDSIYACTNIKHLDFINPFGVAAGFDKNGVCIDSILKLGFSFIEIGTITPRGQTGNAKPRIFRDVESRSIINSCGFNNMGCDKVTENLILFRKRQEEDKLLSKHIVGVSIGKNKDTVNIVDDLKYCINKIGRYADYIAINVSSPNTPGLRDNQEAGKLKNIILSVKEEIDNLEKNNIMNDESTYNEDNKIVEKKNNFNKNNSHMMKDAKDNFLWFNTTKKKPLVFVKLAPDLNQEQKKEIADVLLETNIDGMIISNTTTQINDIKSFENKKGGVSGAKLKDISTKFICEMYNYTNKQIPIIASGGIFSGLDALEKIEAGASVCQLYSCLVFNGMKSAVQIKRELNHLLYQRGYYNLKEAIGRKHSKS
# [5] = P. aeruginosa biofilm formation inhibitors, primary screen, strain PAO1, LB-PBS medium, absorbance 600 nm (AID 1176); conditions: P. aeruginosa PAO1 growth/biofilm, A600, 12 h; higher = more signal
# [6] = S. cerevisiae RM11-1a growth modifiers, primary screen, strain RM11-1a, OD600, basal, 24 h (AID 1177); conditions: OD600, 24 h, higher = more signal, called active from +8 up or from −8 down;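 further: cultures grown under basal conditions with no added stressor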
# [7] = E. coli acrAB mutant growth effects, primary screen, E. coli filamentation inducers, strain DRC39, OD650, 24 h (AID 1178); conditions: higher = more signal, called active from +8 up or from −8 down;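 further: growth measured as culture turbidity by optical density at 650 nm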
# [8] = E. coli acrAB mutant growth effects, primary screen, E. coli filamentation inducers, strain DRC39, OD650, 48 h (AID 1179);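 further: screen aims at cell division blockers that make cells filament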; conditions: E. coli DRC39 delta-acrAB growth, higher = more signal, called active from +8 up or from −8 down
# [9] = RPMI8226 myeloma cell viability, profiling panel, resazurin fluorescence, basal, 24 h, PK04 Diversity Set (AID 1180); conditions: higher = more signal;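 further: RPMI8826 multiple myeloma cell line at 5000 cells per well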
# [10] = molecular target: E3 ubiquitin-protein ligase XIAP (Homo sapiens) (UniProt P98170); experiment: XIAP binders, primary screen, biophysical, small-molecule microarray, fluorescence 635 nm (AID 1181); conditions: small-molecule microarray binding, higher = more signal;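 further: score merges 667 nm emission and signal to noise over triplicate slides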
# Sequence of E3 ubiquitin-protein ligase XIAP (Homo sapiens) (P98170 whole entry, looked up): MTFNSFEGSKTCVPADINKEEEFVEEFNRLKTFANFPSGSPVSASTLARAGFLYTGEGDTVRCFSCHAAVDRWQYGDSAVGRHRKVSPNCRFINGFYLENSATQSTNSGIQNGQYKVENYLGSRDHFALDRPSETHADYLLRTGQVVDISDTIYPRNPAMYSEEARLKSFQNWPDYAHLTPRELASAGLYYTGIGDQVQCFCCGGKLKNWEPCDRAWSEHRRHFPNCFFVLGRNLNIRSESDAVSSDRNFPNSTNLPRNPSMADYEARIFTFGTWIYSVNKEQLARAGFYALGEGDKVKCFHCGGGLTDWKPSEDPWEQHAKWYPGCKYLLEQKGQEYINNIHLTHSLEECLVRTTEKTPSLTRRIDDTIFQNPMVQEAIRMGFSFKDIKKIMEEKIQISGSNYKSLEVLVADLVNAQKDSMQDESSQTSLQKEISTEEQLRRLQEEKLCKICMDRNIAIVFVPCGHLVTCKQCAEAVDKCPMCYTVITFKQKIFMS
# [11] = system: XIP peptide (Xip251-270) binding; experiment: small-molecule binders of XIP peptide, primary screen, biochemical, small-molecule microarray, fluorescence 635/667 nm, 0.1 µg/mL protein (AID 1182); conditions: fluorescent protein binding, 635 nm, higher = more signal, called active from +8 up or from −8 down
# XIP peptide (Xip251-270) = experiment: small-molecule binders of XIP peptide, primary screen, biochemical, small-molecule microarray, fluorescence 635/667 nm, 0.5 µg/mL protein (AID 1183); conditions: small-molecule microarray binding, fluorescence 635 nm; higher = more signal
# [12] = Plasmodium falciparum growth inhibition, primary screen, strain 3D7, DAPI fluorescence, 100 nL (AID 1184);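 further: parasites grown inside human red blood cells in medium with human serum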; conditions: P. falciparum 3D7 growth, 3 d, higher = more signal
# [13] = molecular target: Homeobox protein Hox-A13 (Mus musculus) (UniProt Q62424); experiment: inhibitors of HoxA13-DNA binding, primary screen, biochemical, fluorescence polarization, labeled oligonucleotide (AID 1185); conditions: 15 min, higher = more signal, called active from +8 up or from −8 down
# Sequence of Homeobox protein Hox-A13 (Mus musculus) (Q62424 whole entry, looked up): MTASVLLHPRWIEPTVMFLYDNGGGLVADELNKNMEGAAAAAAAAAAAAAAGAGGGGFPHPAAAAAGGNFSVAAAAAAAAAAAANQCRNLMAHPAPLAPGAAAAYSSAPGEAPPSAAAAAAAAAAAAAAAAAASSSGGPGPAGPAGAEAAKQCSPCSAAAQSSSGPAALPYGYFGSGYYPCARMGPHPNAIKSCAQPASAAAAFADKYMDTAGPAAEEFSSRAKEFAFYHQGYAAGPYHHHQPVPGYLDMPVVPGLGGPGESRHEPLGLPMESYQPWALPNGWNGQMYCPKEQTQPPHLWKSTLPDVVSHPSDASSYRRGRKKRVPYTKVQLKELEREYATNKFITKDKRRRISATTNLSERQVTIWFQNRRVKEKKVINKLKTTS
SMILES,z-score [1],z-score [2],z-score [3],composite z-score [4],z-score [5],z-score [6],z-score [7],z-score [8],z-score [9],composite z-score [10],composite z-score [11],composite z-score (XIP peptide (Xip251-270)),z-score [12],z-score [13]
CO[C@@H](C1CCCCC1)[C@@H](C)[C@H](OCc1cccc(Br)c1)[C@@H](C)CO,0.414,-2.13 (inactive),-0.885 (inactive),0.0434 (inactive),-0.127 (inactive),-0.0839 (inactive),-0.275 (inactive),-0.776 (inactive),-0.835,-0.16,-0.0994 (inactive),-0.0791,-0.254,-4.53 (inactive)
CC(C)[C@@H](OCc1ccccc1)[C@H](C)CON=C1[C@H]2CCn3c(=O)n(-c4ccccc4)c(=O)n3[C@H]2[C@H](O)[C@@H]2O[C@H]12,-0.486,-1.96 (inactive),-0.704 (inactive),-1.78 (inactive),-0.348 (inactive),-0.402 (inactive),0.961 (inactive),0.876 (inactive),-0.789,-0.193,-0.874 (inactive),0.199,-2,-5.16 (inactive)
C#CCCCON=C1C[C@@H](O)[C@@H](O)[C@@H]2[C@@H]3C(=O)N(C[C@@H]4CCCO4)C(=O)[C@@H]3CC[C@H]12,-0.344,0.767 (inactive),-0.448 (inactive),0.347 (inactive),0.0001 (inactive),0.364 (inactive),-0.145 (inactive),0.212 (inactive),-0.179,-0.122,0.241 (inactive),0.317,0.211,-1.28 (inactive)
O=C1C[C@@H](O)[C@@H](O)[C@@H]2[C@@H]3C(=O)N(c4ccc(F)cc4F)C(=O)[C@@H]3CC[C@H]12,-0.635,0.021 (inactive),-0.175 (inactive),-0.0528 (inactive),0.471 (inactive),-0.304 (inactive),-0.297 (inactive),-1.31 (inactive),-0.413,-0.214,0.139 (inactive),-0.0234,0.289,-0.55 (inactive)
CC(C)=CCCC(C)=CCON=C1[C@H]2CCn3c(=O)n(-c4ccccc4)c(=O)n3[C@H]2[C@H](O)[C@@H]2O[C@H]12,-0.792,-3.89 (inactive),-2.7 (inactive),-0.197 (inactive),0.717 (inactive),-0.0881 (inactive),-0.611 (inactive),0.092 (inactive),-2.03,0.293,0.246 (inactive),0.598,-2.23,-4.57 (inactive)
COC(=O)[C@H](C)NC(=O)CCC1CC(OC(=O)NCCc2ccc(F)cc2)CC2(CCCC(COC(=O)NCc3ccccc3)O2)O1 (stereo not given in full),0.445,1.45 (inactive),1.05 (inactive),0.152 (inactive),0.119 (inactive),1.02 (inactive),0.0734 (inactive),-0.445 (inactive),1.07,-0.0601,0.166 (inactive),0.607,-1.93,-1.56 (inactive)
O=C1[C@H]2[C@H]3[C@H](O)[C@H](O)CC(=NO[C@@H]4O[C@H](CO)[C@@H](O)[C@H](O)[C@H]4O)[C@@H]3CC[C@H]2C(=O)N1C1CCCCC1,-0.841,0.431 (inactive),-2.35 (inactive),-0.201 (inactive),0.553 (inactive),0.237 (inactive),-0.0163 (inactive),0.27 (inactive),-0.917,-0.132,-0.25 (inactive),0.0473,0.0387,0.719 (inactive)
O=C1[C@H]2[C@H]3[C@H](O)[C@H](O)CC(=NO[C@@H]4O[C@H](CO)[C@@H](O)[C@H](O)[C@H]4O)[C@@H]3CC[C@H]2C(=O)N1c1cccc(Oc2ccccc2)c1,0.647,0.0857 (inactive),-0.602 (inactive),-0.111 (inactive),-0.343 (inactive),0.0867 (inactive),-0.492 (inactive),-0.961 (inactive),0.279,-0.124,0.311 (inactive),0.519,-0.197,-1.14 (inactive)
COC(=O)[C@H](C)NC(=O)CCC1CC(OC(=O)NCc2cccc3ccccc23)CC2(CCCC(COC(=O)NCc3ccccc3)O2)O1 (stereo not given in full),2.27,-0.79 (inactive),1.18 (inactive),0.0095 (inactive),-0.376 (inactive),0.136 (inactive),-0.221 (inactive),0.324 (inactive),1.42,-0.123,0.0457 (inactive),0.461,-2.02,-1.39 (inactive)
CC=CC1=C(CO)[C@H](O)[C@H]2O[C@H]2[C@@H]1O,-0.504,-0.299 (inactive),0.133 (inactive),0.781 (inactive),-0.102 (inactive),0.39 (inactive),0.615 (inactive),-0.442 (inactive),0.694,-0.204,0.353 (inactive),0.374,0.0425,-0.101 (inactive)
CC(C)(C)N1C(=O)[C@H]2[C@H]3[C@H](O)[C@H](O)CC(=NOC[C@@H](O)COCc4ccco4)[C@@H]3CC[C@H]2C1=O,-0.28,0.382 (inactive),0.0017 (inactive),-0.0796 (inactive),0.213 (inactive),-0.0396 (inactive),-0.323 (inactive),-0.253 (inactive),0.589,-0.173,-0.484 (inactive),0.502,-0.0662,-2.78 (inactive)
O=C1[C@H]2[C@H]3[C@H](O)[C@H](O)CC(=NO[C@@H]4O[C@H](CO)[C@@H](O)[C@H](O)[C@H]4O)[C@H]3CC[C@H]2C(=O)N1C[C@@H]1CCCO1,0.724,0.628 (inactive),-1.45 (inactive),-0.595 (inactive),-0.355 (inactive),0.855 (inactive),0.42 (inactive),0.595 (inactive),-0.39,0.127,-0.48 (inactive),0.184,0.656,0.594 (inactive)
COC(=O)CC=C[C@@H](C)[C@@H](C=NOC(C)CN1CCCCc2nc(C)c(C)cc21)NS(=O)(=O)c1ccc(C)cc1 (stereo not given in full),-0.194,0.434 (inactive),-0.71 (inactive),-0.069 (inactive),0.0525 (inactive),-0.472 (inactive),0.424 (inactive),0.607 (inactive),0.0077,-0.244,-0.598 (inactive),-0.0903,0.453,-0.327 (inactive)
CCOC(=O)[C@H](CC(C)C)NC(=O)CCC1CC(OC(=O)NCc2ccc3c(c2)OCO3)CC2(CCCC(COC(=O)NCCC(C)C)O2)O1 (stereo not given in full),0.54,-0.214 (inactive),1.03 (inactive),0.126 (inactive),0.462 (inactive),0.175 (inactive),1 (inactive),-0.0965 (inactive),0.497,0.0065,0.554 (inactive),0.842,-0.278,-1.7 (inactive)
CCN1C(C)=C(C(=O)OC)[C@@H](c2ccccc2)N2C(=O)[C@](O)(C(=O)OC)CC(C(C)=O)=C12,-0.0348,-1.38 (inactive),0.136 (inactive),-1.27 (inactive),-0.242 (inactive),-0.695 (inactive),0.538 (inactive),0.866 (inactive),-0.11,0.0264,0.181 (inactive),-0.218,0.752,0.334 (inactive)

# — PubChem BioAssay
